IDH1 mut inh: IDH1 R132H (human) inhibition; IDH1 R132H reductase, diaphorase/resazurin fluorescence, 60 min; inhibition, % at 10 µM; 0.18% of 70,000 active; in the data active means inhibition above about 34%;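 further: 0% = DMSO and 100% = no enzyme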
Numbers without * were called inactive. Only a selection was taken, and hits are over-represented in it overall.

For CC(/C=C/C(=O)NO)=C\c1ccccc1OC[C@@H]1C=C2c3cccc4[nH]cc(c34)C[C@H]2N(C)C1 the results were IDH1 mut inh 0.1.
For CCCN1CCc2cc(O)cc3c2[C@H]1Cc1ccc(O)c(O)c1-3 the results were IDH1 mut inh 44.4*.
Screening CN1CCc2cc(O)cc3c2[C@H]1Cc1ccc(O)c(O)c1-3 returned IDH1 mut inh 17.7.
